Shown are actives, neighbours in structure and some others; about 2.4% of the full set was active somewhere.
PfG6PD inh: PfG6PD (Plasmodium falciparum) enzyme inhibition; PfGluPho enzyme, NADPH resazurin-diaphorase fluorescence; 0.78% of 350,000 active; inhibition, % at 20 µM; AID 504690;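 active = inhibition reaching at least a set limit at 20 µM in the primary screen, cut at about 59% in these data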
Yeast superoxide: yeast age-related superoxide inhibition as caloric restriction mimetic. S. cerevisiae aged cells, superoxide DHE fluorescence; active compounds read low. superoxide response (% of plate mean), % at 10 µM. 0.18% of 330,000 active. AID 2690;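 active = superoxide response under a set limit, about three screen SD below normal, cut at about 65% in these data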;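 note: yeast aged for seven days with compound at 30 °C before DHE staining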
A3A deaminase: human APOBEC3A DNA deaminase inhibition; AID 493011; inhibition, % at 20 µM; 0.41% of 330,000 active; recombinant A3A, FAM/TAMRA ssDNA deamination fluorescence; P31941;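 active = at least 40% inhibition at 20 µM here, with at most 30% in a related deaminase screen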
Target sequence (P31941 whole entry, looked up): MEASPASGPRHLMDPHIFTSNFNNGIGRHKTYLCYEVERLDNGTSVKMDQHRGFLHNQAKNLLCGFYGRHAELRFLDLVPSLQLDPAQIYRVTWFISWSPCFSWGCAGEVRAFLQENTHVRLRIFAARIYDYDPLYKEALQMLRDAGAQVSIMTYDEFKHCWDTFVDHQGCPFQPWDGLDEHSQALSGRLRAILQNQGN
M18AAP inhibitor: blocks P. falciparum M18 aspartyl aminopeptidase. recombinant PfM18AAP, H-Glu-NHMec fluorogenic cleavage. 1.2% of 290,000 active. inhibition, % at 7.35 µM;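 active = inhibition above the campaign mean inhibition over all tested compounds plus 3 SD, cut at about 28% in these data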
APOBEC3G inh: APOBEC3G (human) deaminase inhibition | Q9HC16 | recombinant A3G, ssDNA deamination FAM/TAMRA fluorescence | inhibition, % at 20 µM | 0.28% of 330,000 active;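 active = inhibition of at least 40% at 20 µM, with no more than 30% in the related APOBEC3A deaminase screen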
Target sequence (Q9HC16 whole entry, looked up): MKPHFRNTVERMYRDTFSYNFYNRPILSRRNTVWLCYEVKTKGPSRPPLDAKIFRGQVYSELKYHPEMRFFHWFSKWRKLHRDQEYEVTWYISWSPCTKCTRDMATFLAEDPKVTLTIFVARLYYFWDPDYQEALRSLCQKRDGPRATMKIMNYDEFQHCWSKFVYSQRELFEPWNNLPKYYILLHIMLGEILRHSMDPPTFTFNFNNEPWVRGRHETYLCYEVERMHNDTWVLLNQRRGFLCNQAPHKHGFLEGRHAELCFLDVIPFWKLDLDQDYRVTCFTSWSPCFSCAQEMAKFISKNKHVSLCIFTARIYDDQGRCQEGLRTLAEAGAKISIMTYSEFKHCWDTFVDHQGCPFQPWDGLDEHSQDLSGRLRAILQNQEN
PfG6PD confirm: PfG6PD inhibition, single-dose confirmed; inhibition, % at 20 µM; recombinant PfGluPho, NADPH-diaphorase-resazurin fluorescence; shares compounds with PfG6PD inh; 34% of 2,400 active;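 active = inhibition of at least 50% at 20 µM in any single replicate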
Diaphorase 10uM: diaphorase inhibition or oxidation at 10 uM NADPH. shares compounds with PfG6PD inh. diaphorase-coupled resazurin reduction, fluorescence, NADPH 10 uM. inhibition, % at 20 µM. 39% of 820 active. AID 504862;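 active = average inhibition reaching 50% or more with the compound at 20 µM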;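 note: resorufin red fluorescence formed as diaphorase reduces resazurin using NADPH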
Diaph ctr 30uM: counter-screen for P. falciparum G6PD inhibitors: diaphorase inhibitors, oxidizers; shares compounds with PfG6PD inh; Diaphorase/resazurin coupled assay, resorufin fluorescence, 30 uM NADPH; inhibition, % at 20 µM; 29% of 820 active; AID 504863;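 active = inhibition averaging 50% or more, tested at 20 µM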
Hits are given with their value; n = inactive; x = no result given.

SMILES	PfG6PD inh	Yeast superoxide	A3A deaminase	M18AAP inhibitor	APOBEC3G inh	PfG6PD confirm	others
Cc1cc(C(=O)Nc2nnc(C(F)(F)F)s2)no1	n	n	n	n	n	x
CCn1ncc(Br)c1C(=O)Nc1c(C)nn(Cc2c(F)c(F)c(F)c(F)c2F)c1C	n	n	n	n	n	x
CCn1c(NC(=O)c2ccc(C)cc2)c2ccccc2nc1=O	72	n	n	n	n	n
CCCCN(C(=O)c1c(CC)noc1C)c1c(N)n(CC(C)C)c(=O)[nH]c1=O	n	n	n	x	n	x
Cc1ccc(/C=C/C(=O)NCC2COc3ccccc3O2)o1 (stereo unspecified)	63	n	n	n	n	48	Diaphorase 10uM=n;Diaph ctr 30uM=n
CCCCOc1ccc(C(=O)N2CCNC(=O)C2)cc1	n	n	n	n	n	x
CCOC(=O)C1=C(C)NC(C)=C(C(=O)OC)C1c1cccc([N+](=O)[O-])c1 (stereo unspecified)	n	n	n	n	n	x
O=C(CSc1nc2cc(Cl)ccc2s1)c1ccco1	113	n	n	n	n	56	Diaphorase 10uM=n;Diaph ctr 30uM=n
O=C(NNC(=S)Nc1ccc(Br)cc1Cl)c1ccncc1	n	n	n	n	n	x
COc1cccc(OC)c1OCCNC(C)(C)C	n	n	n	n	n	x
CCc1ccc(S(=O)(=O)/N=C2\C=C(NS(=O)(=O)c3ccccc3)C(=O)c3ccccc32)cc1	n	x	n	n	n	x
O=[N+]([O-])c1ccc2c(c1)Cc1cc(F)ccc1-2	n	x	x	x	x	x
CCOC(=O)c1cnc(-c2ccccc2O)nc1Cl	60	n	n	n	n	n
O=S(=O)(NC1c2cccc3cccc(c23)C1N1CCNCC1)c1ccc(Cl)cc1 (stereo unspecified)	n	n	n	n	n	x
Nc1ccn([C@@H]2O[C@H](CNC(=O)[C@@H](Cc3cn(COCc4ccccc4)cn3)NC=O)[C@@H](O)[C@H]2O)c(=O)n1	n	x	x	x	x	x
Clc1ccc(Nc2ncnc3c2cnn3-c2ccccc2)cc1	111	n	n	n	n	n
CN(CCc1ccccc1)C(=O)c1ccc(NC(=O)Cc2ccc(NC(=O)C3CCCN(S(=O)(=O)c4cccc([N+](=O)[O-])c4)C3)cc2)cc1 (stereo unspecified)	n	x	x	x	x	x
CCOc1ccc(-c2csc(N)c2C(=O)OC)cc1	66	n	n	n	n	n
Cc1ccc(NC(=O)CN2CCCC2)c2c1CC(C)(C)O2	n	n	n	n	n	x
Cc1ccc(/C=C/C(=O)Nc2ccc(S(N)(=O)=O)cc2)o1	n	n	n	n	n	x
CCN(CC)CCCCNc1ncc2cc(-c3cc(OC)cc(OC)c3)c(NC(=O)NC(C)(C)C)nc2n1	n	n	n	n	n	x
Cc1c(C(=O)Nc2ccccc2F)sc2ncn(CC(=O)N3CCOCC3)c(=O)c12	n	n	n	n	n	x
C[C@]12CC[C@@H]3c4cc(O)c(O)cc4CC[C@H]3[C@@H]1CC[C@@H]2O	97	n	n	67	n	86	Diaphorase 10uM=n;Diaph ctr 30uM=n
CCOC(=O)C(=CNc1ccc(N2CCCCC2)c(S(=O)(=O)Nc2ccccc2OC)c1)C(=O)OCC	65	x	x	x	x	n
Cc1ccc(C)c(NC(=S)NCCc2ccc(F)cc2)c1	n	n	n	n	n	x
SMILES	PfG6PD inh	Yeast superoxide	A3A deaminase	M18AAP inhibitor	APOBEC3G inh	PfG6PD confirm	others
Nc1ccccc1SC(CC(=O)c1ccccc1)c1ccc([N+](=O)[O-])cc1 (stereo unspecified)	61.1	x	x	x	x	n
O=C(NNc1ccc([N+](=O)[O-])cc1)C1CC2CCCC(C1)C2=O (stereo unspecified)	n	n	n	n	n	x
Nc1ccc(N2CCCC2)c(S(=O)(=O)Nc2cccc(C(F)(F)F)c2)c1	80	n	n	x	n	n
COc1ccc(C)cc1N(CC(=O)NC1CCCC1)C(=O)Cn1nnc(-c2ccc(C)o2)n1	n	x	n	n	n	x
CCOc1cc(/C=N/O)ccc1OCc1ccc(C)cc1	66	n	n	n	n	n
c1ccc2nc3c(nc2c1)c1ccccc1n3CCN1CCOCC1	n	n	n	n	n	x
O=C(CCc1c[nH]c2ccccc12)N1CCN(S(=O)(=O)c2ccc(F)cc2)CC1	n	x	n	x	n	x
CC(C)Cc1nc2sc3c(NCc4ccco4)ncnc3c2c2c1COC(C)(C)C2	n	n	n	n	n	x
CCCOc1ccc(N)cc1N	115	n	n	n	n	70	Diaphorase 10uM=52;Diaph ctr 30uM=51
CC(C(=O)Nc1cc([N+](=O)[O-])ccc1Cl)N1CCN(c2ccc(O)cc2)CC1 (stereo unspecified)	60	n	x	29	x	n
COc1cc(C(=O)O/N=C2\C=CC(=O)C=C2C)cc(OC)c1OC	67	n	n	n	n	63	Diaphorase 10uM=n;Diaph ctr 30uM=n
CS(=O)(=O)c1ccc2nc(NC(=O)CCNC(=O)c3ccc(Cl)cc3)sc2c1	n	x	n	x	n	x
Cc1ccc(C)c(NS(=O)(=O)c2cc(C(=O)NCc3ccccn3)ccc2C)c1	n	n	n	n	n	x
COc1ccc(N2C=C3C(=O)C(C)(OC(=O)CCc4ccccc4)C(=O)C=C3C=C2c2ccc(C#N)cc2)cc1 (stereo unspecified)	69	n	n	x	n	n
CC(Nc1cc(N2CCN(C(=O)C(C)(C)C)CC2)ccc1[N+](=O)[O-])c1ccccc1 (stereo unspecified)	n	n	n	n	n	x
Cc1ccc(OCC(=O)NNC(=O)c2ccco2)c(C)c1	n	n	n	n	n	x
Cc1cc(/C=C2\Cc3ccccc3C2=O)c(C)n1-c1ccccc1	59	n	n	n	n	n
CC(Sc1ccccc1)C(=O)N/N=C/c1ccccc1 (stereo unspecified)	77	n	n	x	n	n
COc1ccc2c(c1)CC/C(=C\Nc1ccc3c(c1)OCO3)C2=O	73	n	n	n	n	57	Diaphorase 10uM=n;Diaph ctr 30uM=n
COc1cc(Sc2ccc(C)cc2)c(OC)cc1N	60	n	n	n	n	56	Diaphorase 10uM=n;Diaph ctr 30uM=n
O=C1C(Nc2ccccc2)=C(N2CCCCC2)C(=O)c2ccccc21	n	n	n	n	n	x
Cc1ccc(NC2=C(NC(=O)c3ccccc3)C(=O)c3ccccc3C2=O)cc1Cl	86	n	n	n	n	63	Diaphorase 10uM=n;Diaph ctr 30uM=n
COc1ccc2ccc(OCC(=O)NCC3CCCO3)cc2c1 (stereo unspecified)	n	x	n	x	n	x
Cc1ccc(NNC(=O)Nc2ccc(Cl)cc2)nn1	68	n	n	32	n	n
COc1ccccc1OCC(=O)Nn1c(=S)[nH]c2ncccc2c1=O	n	n	n	n	n	x
Cc1ccc(C)c(NC(=S)Nc2cccc3cnccc23)c1	101.0	n	n	n	n	n
CN1C(=O)C(N=Nc2ccc([N+](=O)[O-])cc2)SC1=S (stereo unspecified)	106	x	x	x	x	52	Diaphorase 10uM=54;Diaph ctr 30uM=n
